± gives the standard deviation.
Experiments:
Settings in all cases: modulator concentration 10 µM
[1] = tested on: RAW-Dual (murine macrophage reporter line); experiment: NF-kB reporter (SEAP) activity fold change vs agonist alone; higher = enhanced NF-kB activity
Outline: (§1)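 Overnight stimulation with a PRR agonist followed pre-incubation for 1 hour at 37 °C with compound at 10 μM final. This was done in RAW-Dual murine macrophage reporter cells seeded at 50 000 per well in 384-well plates. NF-κB (SEAP, QUANTI-Blue absorbance at 620 nm) and IRF (Lucia luciferase, QUANTI-Luc luminescence) were read from the supernatant. Each reporter's fold change relative to the mean agonist-only control on the same plate was averaged over replicate plates.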

[2] = tested on: RAW-Dual (murine macrophage reporter line); experiment: IRF reporter (Lucia luciferase) activity fold change vs agonist alone; higher = enhanced IRF activity
Outline: as §1

[3] = tested on: RAW-Dual (murine macrophage reporter line); experiment: viability score (confluency relative to resting cells, overnight) (fraction); higher = more viable, active = viable (0.7 or more)
Outline: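 In 384-well plates, RAW-Dual macrophages received compound at a final 10 μM overnight. Two confluency masks were then made with IncuCyte software from IncuCyte images of all imaged wells. The viability score is defined as confluency relative to resting cells. Passing the cutoff required both masks to lie above 70% of resting cells.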

[4] = agonist: CpG ODN 1826 0.5 ug/mL

Compound | NF-kB reporter [1, 4] | NF-kB reporter ([1]; agonist: LPS 0.1 ug/mL) | NF-kB reporter ([1]; agonist: MPLA […]) | IRF reporter ([2]; agonist: 3'3'-cGAMP 10 ug/mL) | IRF reporter ([2]; agonist: LPS 0.1 ug/mL) | IRF reporter ([2]; agonist: MPLA […]) | viability score [3]
CS(=O)(=O)Nc1cccc(F)c1 | 1.12 ± 0.088 | 1.08 ± 0.074 | 1.03 ± 0.061 | 1 ± 0.17 | 1.07 ± 0.14 | 1.07 ± 0.22 | 1 (active)
CN(C)CCC(c1ccccc1)c1ccccn1.O=C(O)/C=C\C(=O)O (centres undefined) | 0.373 ± 0.016 | 0.227 ± 0.018 | 0.65 ± 0.036 | 0.0231 ± 0.0026 | 0.0283 ± 0.0046 | 0.0354 ± 0.0064 | 0.377 (inactive)
Cc1cccc(C)c1OCC(=O)N[C@@H](Cc1ccccc1)[C@@H](O)C[C@H](Cc1ccccc1)NC(=O)[C@H](C(C)C)N1CCCNC1=O | 0.665 ± 0.082 | 0.889 ± 0.058 | 1.24 ± 0.12 | 0.67 ± 0.04 | 1.2 ± 0.071 | 1.37 ± 0.12 | 1.02 (active)
Cc1ccc(CN2C3=NCCCN3c3ccccc32)cc1.Cl | 0.294 ± 0.047 | 1.25 ± 0.13 | 1.32 ± 0.17 | 0.881 ± 0.026 | 1.27 ± 0.17 | 1.34 ± 0.2 | 0.999 (active)
CCOc1ccccc1OCCCCOc1cccc(C)c1 | 0.871 ± 0.064 | 0.936 ± 0.071 | 0.995 ± 0.028 | 0.996 ± 0.12 | 0.878 ± 0.13 | 0.96 ± 0.29 | 0.998 (active)
CCOc1cc2ncc(C#N)c(Nc3ccc(F)c(Cl)c3)c2cc1NC(=O)/C=C/CN(C)C | 0.714 ± 0.27 | 0.512 ± 0.048 | 0.445 ± 0.097 | 0.158 ± 0.019 | 0.374 ± 0.04 | 0.22 ± 0.019 | 0.968 (active)
CCn1nc(C)c(S(=O)(=O)N2CC3CC2CS3)c1C (centres undefined) | 0.892 ± 0.039 | 0.936 ± 0.075 | 0.959 ± 0.051 | 1.04 ± 0.055 | 1.17 ± 0.23 | 1.29 ± 0.41 | 0.988 (active)
O=C(NCCSC1CCOCC1)c1ccc(Cl)s1 | 1.21 ± 0.069 | 0.992 ± 0.1 | 1.02 ± 0.036 | 0.898 ± 0.055 | 1.03 ± 0.054 | 1.13 ± 0.14 | 1 (active)
COc1cc(C=NNc2ccc(C(=O)O)cc2)cc(Br)c1O | 1.16 ± 0.13 | 0.97 ± 0.062 | 1.09 ± 0.1 | 0.198 ± 0.006 | 0.241 ± 0.061 | 0.223 ± 0.035 | 1 (active)
CCCc1nc2c(C)cc(-c3nc4ccccc4n3C)cc2n1Cc1ccc(-c2ccccc2C(=O)O)cc1 | 1.29 ± 0.18 | 1.16 ± 0.29 | 0.99 ± 0.073 | 0.997 ± 0.032 | 1.49 ± 0.28 | 1.06 ± 0.11 | 0.993 (active)
CCN(CC)C(=O)Nc1ccc(OCC(O)CNC(C)(C)C)c(C(C)=O)c1 (centres undefined) [Prestw-1132] | 1.41 ± 0.08 | 1.01 ± 0.062 | 1.16 ± 0.079 | 0.979 ± 0.059 | 1.44 ± 0.15 | 1.29 ± 0.12 | 0.997 (active)
CC1(C)Cc2ccccc2C(C[N+](=O)[O-])=N1 | 0.899 ± 0.07 | 0.901 ± 0.1 | 1.65 ± 0.61 | 0.963 ± 0.056 | 1.26 ± 0.08 | 1.38 ± 0.13 | 0.997 (active)
Cc1cccc(-c2nn3c(c2-c2ccnc4ccc(C(N)=O)cc24)CCC3)n1 | 1.08 ± 0.046 | 1.22 ± 0.1 | 1.46 ± 0.12 | 0.903 ± 0.042 | 0.976 ± 0.16 | 1.12 ± 0.28 | 0.99 (active)
COC(=O)C(CCSC)NC(=O)c1cc(OC)c(OC)c(OC)c1 (centres undefined) | 1.08 ± 0.18 | 1.09 ± 0.096 | 1.1 ± 0.14 | 1.02 ± 0.031 | 0.923 ± 0.089 | 1.07 ± 0.12 | 0.712 (active)
O=C(NN=Cc1c(O)ccc2ccccc12)c1ccncc1 | 2.37 ± 0.19 | 1.3 ± 0.086 | 1.48 ± 0.052 | 0.75 ± 0.11 | 1.26 ± 0.1 | 1.21 ± 0.2 | 0.965 (active)
Cl.O=C1CN2Cc3c(ccc(Cl)c3Cl)NC2=N1 | 0.954 ± 0.13 | 0.963 ± 0.17 | 0.96 ± 0.077 | 0.959 ± 0.051 | 1.24 ± 0.29 | 0.993 ± 0.2 | 1.01 (active)
CC(=O)Nc1ccc(O)cc1 [Prestw-868] | 0.876 ± 0.28 | 1.04 ± 0.081 | 0.965 ± 0.082 | 0.972 ± 0.056 | 0.938 ± 0.19 | 1.03 ± 0.14 | 0.998 (active)
Fc1ccc(Nc2nc(NN=Cc3c[nH]nc3-c3ccccc3)nc(N3CCOCC3)n2)cc1 | 0.537 ± 0.044 | 0.981 ± 0.071 | 2.12 ± 0.2 | 1 ± 0.1 | 1.57 ± 0.21 | 2.78 ± 0.4 | 0.875 (active)
COc1ccc(CN(CCN(C)C)c2ccccn2)cc1.O=C(O)C=CC(=O)O | 0.857 ± 0.065 | 0.954 ± 0.051 | 1.01 ± 0.021 | 0.982 ± 0.054 | 0.915 ± 0.097 | 0.897 ± 0.07 | 1 (active)
O=[N+]([O-])c1ccc(C=CC=Nc2ccc(-c3nc4ccccc4s3)c(O)c2)cc1 | 0.813 ± 0.06 | 1.04 ± 0.067 | 0.971 ± 0.034 | 0.746 ± 0.042 | 0.973 ± 0.082 | 0.946 ± 0.079 | 0.994 (active)
O=C(CC(c1ccccc1)c1ccccc1)Nc1ccc(CC(=O)N2CCC(O)CC2)cc1 | 1.03 ± 0.078 | 1.13 ± 0.097 | 0.907 ± 0.11 | 1.05 ± 0.062 | 1.13 ± 0.082 | 1.25 ± 0.1 | 1.01 (active)
O=C1CCCc2[nH]ccc21 | 1.03 ± 0.12 | 1.03 ± 0.11 | 1.01 ± 0.092 | 1.02 ± 0.084 | 1.04 ± 0.094 | 0.998 ± 0.21 | 0.999 (active)
O=C1c2ccccc2-c2nc3ccccc3n21 | 0.969 ± 0.17 | 1.24 ± 0.11 | 1.14 ± 0.12 | 0.983 ± 0.033 | 1.05 ± 0.21 | 1.28 ± 0.16 | 0.856 (active)
CC1(C)CCCC2(C)C1CCC1(C)OC(=O)CC12 (centres undefined) | 0.532 ± 0.077 | 0.669 ± 0.11 | 0.762 ± 0.026 | 0.943 ± 0.11 | 0.929 ± 0.07 | 1.37 ± 0.18 | 0.159 (inactive)
COC(=O)C1C(=O)C(=CNc2ccccc2C)C(=O)CC1(C)C (centres undefined) | 1.07 ± 0.092 | 1.02 ± 0.075 | 1.03 ± 0.1 | 0.993 ± 0.049 | 1.12 ± 0.34 | 1.08 ± 0.2 | 1.03 (active)
CC1SC(c2ccccc2)NC1=O (centres undefined) | 1.04 ± 0.08 | 1.06 ± 0.065 | 0.952 ± 0.055 | 0.791 ± 0.026 | 1.42 ± 0.098 | 1.2 ± 0.12 | 0.999 (active)
COc1ccc(Nc2nc(Nc3ccc(F)cc3)nc(N3CCOCC3)n2)cc1OC | 0.409 ± 0.059 | 1.61 ± 0.14 | 2.96 ± 0.16 | 0.413 ± 0.036 | 1.36 ± 0.17 | 2.15 ± 0.54 | 0.905 (active)
